# Reference: ChEMBL document CHEMBL3988442, “University of Dundee, Small-Polar-MMV Screening Library” (2021)
# The whole screen tested about 48,000 compounds, of which about 13,000 (27%) showed an effect of 50% or more. This is one part of the list.
# System: Wolbachia pipientis
# Experiment: Anti-Wolbachia Cell-Based Screen
# Type: functional
# Parameters: scale not given: in the data most compounds retested in dose-response had high values
# Details: 5 µM
row,Compound,Percent Effect [%]
1,CCOCC(=O)N1CC[C@H]2[C@@H]1CCC(=O)N2Cc1csc(C)n1,22.07
2,CC(C)NC1CCc2c(ccc(=O)n2CCN(C)C)C1.O=C(O)C(F)(F)F.O=C(O)C(F)(F)F (stereo unspecified),8.884
3,Cc1ccc(NC(=O)N2CC[C@@H](O)C2)c(-c2nc(C3CC3)no2)c1,101.9
4,CCN(CC)CCCNc1nccc(-c2cn(C)nc2C)n1,-2.773
5,COCc1cc(NCc2ccccc2OC)ncn1,-8.883
6,CN(CCc1cn[nH]c1)C(=O)C1CC(=O)N(Cc2cccnc2)C1 (stereo unspecified),1.356
7,CCc1cnc(CNC(=O)NCCc2ccc(O)cc2)s1,101.6
8,Cc1cc(N(C)C)nc(N2CCn3c(nnc3C(C)C)C2)n1,-5.2
9,CCOc1ncccc1CNCc1c(C)nn(C)c1N(C)C,97
10,O=C(Cc1ccc(Br)s1)NCC(=O)Nc1cn[nH]c1,-7.073
11,O=C(O)C(F)(F)F.O=S(=O)(C1CC1)N1CCCn2cnc(COc3cccnc3)c2C1,121.6
12,Cc1cccc(Cc2nc3c([nH]2)CCCNC3=O)c1,-1.705
13,Cc1ccc(F)cc1-n1c(CCCN2CCOCC2)n[nH]c1=O,109.2
14,COc1ccc(CC(=O)N2CC[C@@H](OC)[C@@H]2Cc2cccnc2)cc1.O=C(O)C(F)(F)F,135
15,CN(C)CCN1CCCC12CCN(C(=O)c1ccoc1)CC2.O=C(O)C(F)(F)F.O=C(O)C(F)(F)F,109.3
16,CCc1ncncc1C(=O)N1CCCN(Cc2ccc(C)cc2)CC1,-0.6521
17,CCN(CCCNC(=O)c1ccc(C)[nH]c1=O)S(C)(=O)=O,-16.03
18,COCCc1nc(CN2CC(C)(c3ccccc3)CCC2=O)no1 (stereo unspecified),-5.62
19,COc1ccc2nc(CCNC(=O)c3cc(CC(C)C)no3)[nH]c2c1,0.008091
20,Cn1c(-c2ccccc2Cl)nc2cc(C(=O)NCC3(C)COC3)cnc21,7.504
21,COc1ccc(C(C)Nc2ncc(C(N)=O)cc2Cl)cc1F (stereo unspecified),-11.64
22,CCc1nnc2n1CCN(c1nc(C)cc(N(C)C)n1)C2,1.842

row,Compound,Percent Effect [%]
1,Cc1nc(C)n(CC2CN(Cc3cccnc3)Cc3nccn3C2)n1.O=C(O)C(F)(F)F.O=C(O)C(F)(F)F (stereo unspecified),6.866
2,Cc1nc(N)cc(C2CCN2CCC(N)=O)n1 (stereo unspecified),67.17
3,O=C(O)C(F)(F)F.O=C([C@@H]1CC[C@@H]2[C@@H](CCN2Cc2cccc(F)c2)O1)N1CCCCO1,-25.86
4,CCCc1cc(C(=O)N2CCOC(c3nc(-c4cccs4)no3)C2)no1 (stereo unspecified),6.079
5,COc1ccc(C2CC(=O)Nc3c2cnn3C2CCCC2)cc1 (stereo unspecified),-0.6699
6,Cn1ncc(N2CCC(CNC(=O)[C@@H](N)c3ccccc3)CC2)cc1=O,-13.88
7,CCOC(=O)c1nnc2ccccc2c1N1CCN(C(C)C)CC1,-0.1532
8,CN1CCN(c2ccc(NCc3ccsc3)cn2)CC1,-12.65
9,Cc1noc(CN(C)Cc2cnc(N3CCOCC3)nc2)n1,-9.212
10,Cc1nnc(SCCCNC(=O)Cc2ccc3c(c2)OCO3)s1,-3.831
11,Cn1c(Cn2ncc(N3CCCCC3)cc2=O)nc2ccccc21,93.17
12,CC(C)CCN(C(=O)c1ccc(-n2ncc(C#N)c2N)cc1)C1CC1,92.49
13,COc1ccc(CN2CCn3cc(Cn4cccn4)nc3C2)cc1.O=C(O)C(F)(F)F,-6.787
14,Cc1ocnc1C(=O)N(C)[C@@H]1CC[C@@H](n2ccnc2C)[C@@H]1O,115
15,O=C(CC1CC1)N1CCCn2c(nnc2Cn2cccc2)C1,-9.469
16,Cc1ccc(N2CC[C@@]3(O)CCN(S(C)(=O)=O)C[C@H]3C2)nn1,-14.46
17,O=C(NCC1CC1)c1cnc(-c2ccccc2)nc1,-4.836
18,CCNC(=O)CN1CCN(c2cc(C)nc(-c3ccncc3)n2)CC1,108.7
19,Cc1cc(CN(C)C(=O)NC2CCN(Cc3ccccc3)C2)no1 (stereo unspecified),-11.75
20,CC(=O)N(C)CC(=O)Nc1cc(C(F)(F)F)c[nH]c1=O,-5.133
21,NCc1cn(-c2ccccc2C(=O)NCc2ccccc2)cn1,2.452
22,Cc1cc(SC(C)(C)C)ccc1NCC(=O)NC(N)=O,1.645

row,Compound,Percent Effect [%]
1,O=C(C1CCCC1)N1CC[C@]2(O)CCN(Cc3ncccn3)C[C@@H]2C1,-5.051
2,CCn1ccnc1CN1CCN(Cc2ccccn2)CC1C (stereo unspecified),-25.03
3,Cc1cc(CN(C)C(=O)C2CCCN(C(N)=O)C2)no1 (stereo unspecified),12.67
4,Cc1ccccc1Oc1ncccc1CNS(=O)(=O)N(C)C,-17.53
5,Cc1cc(C(=O)N2C[C@@H]3[C@@H](C2)OCC(=O)N3CC2CC2)no1,15.73
6,Cn1cc(CN2CC[C@@H]3[C@@H](CCC(=O)N3CCc3ccccc3)C2)cn1,-6.541
7,Cc1nn(C)c(Cl)c1C1CCCN1c1ncnc2[nH]ccc12 (stereo unspecified),-15.05
8,CN(C)C[C@H]1OC[C@@H]2CCN(C(=O)c3cccn3C)C[C@@H]21.O=C(O)C(F)(F)F,-2.348
9,c1ncc2c(n1)CN(Cc1cn3ccsc3n1)CC2,-19.58
10,O=C(Nc1cnc(C2CC2)nc1)N1CCC(CN2CCCC2)C1 (stereo unspecified),2.987
11,O=C1CCCN1Cc1ncn2c1CN(S(=O)(=O)c1cccs1)CCC2,-2.152
12,Cc1csc(N2CCCN(C(=O)C(C)n3ccnc3)CC2)n1 (stereo unspecified),-4.315
13,CCN(CC(F)(F)F)C(=O)C1CCCN(Cc2cscn2)C1 (stereo unspecified),6.1
14,Cc1noc(C(C)N2CCN(CCC(=O)N3CCOCC3)CC2)n1 (stereo unspecified),136
15,COCCN1C=NC2(CCC(C(=O)Nc3ccc(C)cc3)CC2)C1=O (stereo unspecified),-4.018
16,CCOc1ccc(NC(=O)Nc2cnc(N3CCOCC3)nc2)cc1,2.27
17,CN(C)CCn1c2c(ccc1=O)CC(NC(=O)NC1CCCC1)CC2.O=C(O)C(F)(F)F (stereo unspecified),92.43
18,Cc1cnn(CC2CCCN2C(=O)CCc2ccco2)c1 (stereo unspecified),108.9
19,CC(C)C(=O)N1CCc2nc(C(=O)Nc3cccnc3)sc2CC1,0.3042
20,O=C(CCNCc1cccc2c1OCCCO2)NC1CCCC1,-1.594
21,c1cnn(CC2CCCN2Cc2ccc(-n3cccn3)cc2)c1 (stereo unspecified),123
22,CNS(=O)(=O)c1ccc(C(=O)NCCc2ccccn2)cc1,-0.4969
